Data reported in the supplement of paper PMC11732987, “Enantioselective OTUD7B fragment discovery through chemoproteomics screening and high-throughput optimisation” (Communications Chemistry, 2025).

How the values were obtained:
Assay in all cases: log2 ratio of Biotin-Ahx-Ub-VS probe labelling (fragment/DMSO); higher = less target engagement (more negative = stronger competition), active = hit call of the paper (q ≤ 0.05, log2 ratio ≤ -1)
Settings in all cases: compound concentration: 200 uM; treatment time: 3 h
USP34 = USP34 (UniProt Q70CQ2)
Chain of USP34 (Q70CQ2 whole entry, the tested form may be a part): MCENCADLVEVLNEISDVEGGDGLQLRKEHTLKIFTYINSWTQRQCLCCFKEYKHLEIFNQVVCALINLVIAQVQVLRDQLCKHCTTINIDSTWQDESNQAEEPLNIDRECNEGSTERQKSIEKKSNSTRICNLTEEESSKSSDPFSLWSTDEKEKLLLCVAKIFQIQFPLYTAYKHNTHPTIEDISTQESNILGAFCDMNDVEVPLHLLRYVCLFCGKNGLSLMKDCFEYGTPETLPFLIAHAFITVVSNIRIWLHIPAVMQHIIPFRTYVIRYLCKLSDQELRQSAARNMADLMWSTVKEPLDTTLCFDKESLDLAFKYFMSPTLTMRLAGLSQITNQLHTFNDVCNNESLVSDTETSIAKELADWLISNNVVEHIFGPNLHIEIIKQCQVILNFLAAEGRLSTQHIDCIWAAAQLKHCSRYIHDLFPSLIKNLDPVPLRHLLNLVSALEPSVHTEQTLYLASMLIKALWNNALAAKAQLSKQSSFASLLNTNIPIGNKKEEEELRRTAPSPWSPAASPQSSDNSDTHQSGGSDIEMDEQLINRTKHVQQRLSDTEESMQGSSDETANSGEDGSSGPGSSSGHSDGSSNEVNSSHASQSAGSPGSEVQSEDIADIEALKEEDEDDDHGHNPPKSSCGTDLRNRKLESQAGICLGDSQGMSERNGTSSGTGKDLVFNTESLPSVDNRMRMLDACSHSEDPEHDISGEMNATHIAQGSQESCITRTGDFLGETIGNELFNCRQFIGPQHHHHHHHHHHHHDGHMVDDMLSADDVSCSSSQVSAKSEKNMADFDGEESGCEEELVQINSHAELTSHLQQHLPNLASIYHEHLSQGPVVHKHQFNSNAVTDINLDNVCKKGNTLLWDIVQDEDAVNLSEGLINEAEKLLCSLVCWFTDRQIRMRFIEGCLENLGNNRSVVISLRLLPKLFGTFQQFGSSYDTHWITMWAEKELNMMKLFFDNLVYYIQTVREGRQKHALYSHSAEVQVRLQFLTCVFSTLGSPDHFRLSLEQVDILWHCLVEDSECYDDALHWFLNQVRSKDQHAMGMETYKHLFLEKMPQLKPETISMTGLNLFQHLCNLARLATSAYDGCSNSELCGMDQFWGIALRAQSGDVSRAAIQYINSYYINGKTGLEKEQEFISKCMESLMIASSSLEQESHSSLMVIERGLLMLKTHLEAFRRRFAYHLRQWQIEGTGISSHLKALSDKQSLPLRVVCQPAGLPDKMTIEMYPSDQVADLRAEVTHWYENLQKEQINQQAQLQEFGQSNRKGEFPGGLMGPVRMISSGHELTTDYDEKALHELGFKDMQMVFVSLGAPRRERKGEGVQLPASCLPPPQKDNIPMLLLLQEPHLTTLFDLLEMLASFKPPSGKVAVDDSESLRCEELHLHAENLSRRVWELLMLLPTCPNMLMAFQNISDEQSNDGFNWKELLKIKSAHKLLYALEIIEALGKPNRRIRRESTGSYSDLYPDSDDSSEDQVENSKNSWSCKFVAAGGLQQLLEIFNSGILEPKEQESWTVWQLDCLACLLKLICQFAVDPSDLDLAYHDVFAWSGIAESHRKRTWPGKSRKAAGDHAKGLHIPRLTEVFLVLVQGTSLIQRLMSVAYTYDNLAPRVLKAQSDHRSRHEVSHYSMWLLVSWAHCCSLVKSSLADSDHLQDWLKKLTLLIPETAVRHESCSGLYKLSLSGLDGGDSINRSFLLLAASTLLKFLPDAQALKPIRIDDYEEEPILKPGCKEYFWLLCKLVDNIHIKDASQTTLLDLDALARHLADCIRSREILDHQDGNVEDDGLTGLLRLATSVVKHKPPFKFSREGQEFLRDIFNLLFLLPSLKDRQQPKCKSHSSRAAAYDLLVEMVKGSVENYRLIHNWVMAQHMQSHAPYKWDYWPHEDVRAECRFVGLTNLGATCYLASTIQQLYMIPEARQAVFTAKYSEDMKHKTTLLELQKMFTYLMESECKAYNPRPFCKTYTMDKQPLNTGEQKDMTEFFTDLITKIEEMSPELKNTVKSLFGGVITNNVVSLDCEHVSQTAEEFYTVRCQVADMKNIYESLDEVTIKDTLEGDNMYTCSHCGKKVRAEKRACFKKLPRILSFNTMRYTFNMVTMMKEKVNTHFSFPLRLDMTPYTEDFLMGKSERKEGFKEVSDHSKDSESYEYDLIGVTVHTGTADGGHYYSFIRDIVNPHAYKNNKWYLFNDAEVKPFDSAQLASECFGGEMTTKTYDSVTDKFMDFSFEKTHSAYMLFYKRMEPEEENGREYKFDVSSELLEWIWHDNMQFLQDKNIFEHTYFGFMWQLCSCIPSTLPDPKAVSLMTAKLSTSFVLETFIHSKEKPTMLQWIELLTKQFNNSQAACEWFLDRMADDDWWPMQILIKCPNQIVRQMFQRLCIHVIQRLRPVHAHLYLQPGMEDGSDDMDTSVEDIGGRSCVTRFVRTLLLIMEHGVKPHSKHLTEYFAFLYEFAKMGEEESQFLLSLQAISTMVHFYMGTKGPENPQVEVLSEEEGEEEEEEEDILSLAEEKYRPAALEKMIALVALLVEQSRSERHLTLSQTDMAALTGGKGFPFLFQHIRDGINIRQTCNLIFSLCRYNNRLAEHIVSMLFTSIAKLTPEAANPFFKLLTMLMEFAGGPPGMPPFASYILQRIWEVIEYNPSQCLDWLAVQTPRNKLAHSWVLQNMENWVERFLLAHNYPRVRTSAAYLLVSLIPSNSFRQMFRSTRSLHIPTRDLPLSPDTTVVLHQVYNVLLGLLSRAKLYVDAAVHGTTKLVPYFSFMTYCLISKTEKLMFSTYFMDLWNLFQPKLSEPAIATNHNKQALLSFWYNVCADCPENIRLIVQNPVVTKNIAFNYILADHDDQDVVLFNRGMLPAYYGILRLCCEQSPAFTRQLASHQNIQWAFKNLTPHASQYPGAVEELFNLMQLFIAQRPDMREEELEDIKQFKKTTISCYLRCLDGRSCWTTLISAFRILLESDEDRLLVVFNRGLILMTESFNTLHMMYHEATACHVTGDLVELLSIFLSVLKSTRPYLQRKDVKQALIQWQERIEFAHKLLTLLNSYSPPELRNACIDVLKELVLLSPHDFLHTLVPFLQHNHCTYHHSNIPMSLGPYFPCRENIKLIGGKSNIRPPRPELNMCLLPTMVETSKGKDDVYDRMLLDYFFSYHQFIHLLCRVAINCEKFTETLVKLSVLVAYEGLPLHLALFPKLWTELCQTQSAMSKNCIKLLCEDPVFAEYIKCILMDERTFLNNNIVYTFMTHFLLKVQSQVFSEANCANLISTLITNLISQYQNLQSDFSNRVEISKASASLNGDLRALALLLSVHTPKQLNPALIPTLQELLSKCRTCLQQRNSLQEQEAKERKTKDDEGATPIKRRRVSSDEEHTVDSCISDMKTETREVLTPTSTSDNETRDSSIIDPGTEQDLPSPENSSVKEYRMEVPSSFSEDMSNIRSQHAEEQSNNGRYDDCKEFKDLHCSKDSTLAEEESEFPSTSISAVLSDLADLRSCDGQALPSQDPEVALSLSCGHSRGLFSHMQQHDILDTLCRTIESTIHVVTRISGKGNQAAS
Summary of the method: (§1)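 Labelling with Biotin-Ahx-Ub-VS (0.5 µM final, 1 h) followed a 3 h triplicate treatment of HEK293T lysate (495 µg per sample, Tris/CHAPS/IGEPAL buffer with protease inhibitors) with fragment at 200 µM or vehicle. Labelled DUBs were NeutrAvidin-enriched, digested with LysC and trypsin, and run by diaPASEF LC-MS/MS. The values, average log2 fragment/vehicle ratios by unpaired t-test, come from global-median-normalised Spectronaut label-free quantities. Proteins with ≥2 unique peptides were used.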

USP36 = target: T1, USP36 (UniProt Q9P275)
T1 sequence (whole entry): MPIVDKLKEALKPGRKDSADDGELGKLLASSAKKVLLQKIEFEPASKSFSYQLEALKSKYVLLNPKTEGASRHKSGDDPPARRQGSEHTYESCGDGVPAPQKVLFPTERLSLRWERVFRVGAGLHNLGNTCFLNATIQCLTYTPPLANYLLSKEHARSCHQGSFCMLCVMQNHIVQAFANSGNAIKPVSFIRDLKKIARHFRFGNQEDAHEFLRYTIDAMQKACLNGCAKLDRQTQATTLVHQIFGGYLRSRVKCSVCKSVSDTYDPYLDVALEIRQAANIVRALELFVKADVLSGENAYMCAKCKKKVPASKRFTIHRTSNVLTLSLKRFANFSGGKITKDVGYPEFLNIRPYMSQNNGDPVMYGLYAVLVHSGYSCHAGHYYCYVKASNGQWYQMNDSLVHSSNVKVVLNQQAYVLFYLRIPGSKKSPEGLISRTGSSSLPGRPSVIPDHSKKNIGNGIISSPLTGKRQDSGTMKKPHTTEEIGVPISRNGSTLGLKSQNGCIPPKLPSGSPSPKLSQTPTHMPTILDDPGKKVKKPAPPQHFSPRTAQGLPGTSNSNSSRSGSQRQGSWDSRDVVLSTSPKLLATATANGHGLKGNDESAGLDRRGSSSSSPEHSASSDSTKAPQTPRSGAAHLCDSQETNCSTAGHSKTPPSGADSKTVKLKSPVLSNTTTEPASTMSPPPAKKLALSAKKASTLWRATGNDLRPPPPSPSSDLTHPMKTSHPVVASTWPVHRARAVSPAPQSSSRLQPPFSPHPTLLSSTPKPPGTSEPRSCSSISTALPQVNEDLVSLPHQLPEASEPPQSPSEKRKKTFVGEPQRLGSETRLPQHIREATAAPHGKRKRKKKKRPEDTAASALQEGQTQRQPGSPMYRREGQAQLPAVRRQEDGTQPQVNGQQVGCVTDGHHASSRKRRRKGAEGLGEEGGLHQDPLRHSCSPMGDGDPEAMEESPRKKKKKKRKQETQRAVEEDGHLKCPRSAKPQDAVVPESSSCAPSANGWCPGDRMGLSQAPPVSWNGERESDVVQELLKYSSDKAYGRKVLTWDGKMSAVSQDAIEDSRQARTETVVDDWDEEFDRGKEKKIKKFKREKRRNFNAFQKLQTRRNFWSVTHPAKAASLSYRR
Summary of the method: as §1

USP38 = target: T2, USP38 (UniProt Q8NB14)
T2 sequence (whole entry): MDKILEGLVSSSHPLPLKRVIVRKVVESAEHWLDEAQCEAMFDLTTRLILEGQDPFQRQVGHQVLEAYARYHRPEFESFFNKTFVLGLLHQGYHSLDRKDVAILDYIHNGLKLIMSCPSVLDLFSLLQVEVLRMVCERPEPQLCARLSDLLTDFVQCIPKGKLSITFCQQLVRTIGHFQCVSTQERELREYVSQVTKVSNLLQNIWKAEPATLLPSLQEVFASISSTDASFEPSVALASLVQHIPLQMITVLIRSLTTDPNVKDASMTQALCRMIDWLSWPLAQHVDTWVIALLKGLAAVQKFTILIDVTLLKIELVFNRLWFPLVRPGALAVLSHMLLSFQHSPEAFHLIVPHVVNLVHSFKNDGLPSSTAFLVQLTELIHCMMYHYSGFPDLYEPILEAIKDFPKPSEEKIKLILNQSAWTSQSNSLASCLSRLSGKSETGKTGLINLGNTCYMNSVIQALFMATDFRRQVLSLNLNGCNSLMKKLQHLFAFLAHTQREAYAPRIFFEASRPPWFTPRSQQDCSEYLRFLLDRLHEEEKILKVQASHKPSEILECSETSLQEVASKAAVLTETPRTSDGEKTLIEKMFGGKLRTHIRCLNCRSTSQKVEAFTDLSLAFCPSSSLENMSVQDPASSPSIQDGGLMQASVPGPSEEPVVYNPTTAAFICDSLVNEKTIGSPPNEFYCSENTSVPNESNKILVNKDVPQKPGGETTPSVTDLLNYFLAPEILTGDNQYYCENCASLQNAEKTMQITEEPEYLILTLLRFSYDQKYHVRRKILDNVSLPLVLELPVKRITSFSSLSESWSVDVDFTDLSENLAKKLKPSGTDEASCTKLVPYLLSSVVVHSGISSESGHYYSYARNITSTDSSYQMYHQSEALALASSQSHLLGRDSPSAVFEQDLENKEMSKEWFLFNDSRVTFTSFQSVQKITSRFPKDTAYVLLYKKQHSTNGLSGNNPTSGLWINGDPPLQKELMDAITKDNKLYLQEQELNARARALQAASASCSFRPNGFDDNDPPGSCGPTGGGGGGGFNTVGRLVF
Summary of the method: as §1

USP39 = target: T3, USP39 (UniProt Q53GS9)
T3 sequence (whole entry): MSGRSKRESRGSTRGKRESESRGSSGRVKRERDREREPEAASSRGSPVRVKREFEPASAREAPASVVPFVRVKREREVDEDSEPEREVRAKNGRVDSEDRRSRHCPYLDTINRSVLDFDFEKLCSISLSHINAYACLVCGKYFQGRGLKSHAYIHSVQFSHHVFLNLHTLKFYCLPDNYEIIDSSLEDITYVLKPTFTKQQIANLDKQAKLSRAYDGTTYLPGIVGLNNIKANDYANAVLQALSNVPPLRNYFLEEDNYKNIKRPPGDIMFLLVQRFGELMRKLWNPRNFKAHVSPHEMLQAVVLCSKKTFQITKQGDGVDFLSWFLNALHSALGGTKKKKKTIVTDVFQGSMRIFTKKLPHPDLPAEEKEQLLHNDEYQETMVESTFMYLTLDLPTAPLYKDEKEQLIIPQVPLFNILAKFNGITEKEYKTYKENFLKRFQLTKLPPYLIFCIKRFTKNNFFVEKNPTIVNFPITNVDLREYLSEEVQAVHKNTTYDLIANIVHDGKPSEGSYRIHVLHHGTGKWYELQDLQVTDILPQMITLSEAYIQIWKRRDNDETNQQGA
Summary of the method: as §1

USP4 = target: T4, USP4 (UniProt Q13107)
T4 sequence (whole entry): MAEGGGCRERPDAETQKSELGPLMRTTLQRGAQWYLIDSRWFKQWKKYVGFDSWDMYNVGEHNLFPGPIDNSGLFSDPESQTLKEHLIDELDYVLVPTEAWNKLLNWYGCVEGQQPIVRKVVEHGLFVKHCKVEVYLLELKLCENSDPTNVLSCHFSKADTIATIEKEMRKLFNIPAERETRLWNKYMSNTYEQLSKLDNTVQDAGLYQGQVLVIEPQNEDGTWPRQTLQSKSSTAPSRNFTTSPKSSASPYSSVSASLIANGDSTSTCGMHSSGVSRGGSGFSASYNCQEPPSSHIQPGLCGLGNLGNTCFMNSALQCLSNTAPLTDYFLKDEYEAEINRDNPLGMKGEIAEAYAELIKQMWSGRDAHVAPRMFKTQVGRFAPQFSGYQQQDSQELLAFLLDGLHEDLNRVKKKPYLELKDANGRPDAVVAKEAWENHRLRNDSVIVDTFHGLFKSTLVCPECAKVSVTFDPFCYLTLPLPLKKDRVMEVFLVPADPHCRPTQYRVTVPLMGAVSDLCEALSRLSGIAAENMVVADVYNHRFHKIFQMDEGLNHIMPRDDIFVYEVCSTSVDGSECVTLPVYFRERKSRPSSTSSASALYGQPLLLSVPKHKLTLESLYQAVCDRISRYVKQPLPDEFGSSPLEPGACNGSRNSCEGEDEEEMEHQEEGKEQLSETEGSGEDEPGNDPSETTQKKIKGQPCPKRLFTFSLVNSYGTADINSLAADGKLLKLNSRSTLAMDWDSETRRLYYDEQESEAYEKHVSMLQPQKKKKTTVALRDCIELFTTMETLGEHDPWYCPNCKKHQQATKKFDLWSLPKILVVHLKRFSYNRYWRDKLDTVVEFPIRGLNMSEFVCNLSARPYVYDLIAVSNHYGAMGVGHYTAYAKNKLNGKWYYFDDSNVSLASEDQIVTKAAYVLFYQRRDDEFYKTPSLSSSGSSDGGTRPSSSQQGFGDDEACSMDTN
Summary of the method: as §1

Measured: log2 ratio of Biotin-Ahx-Ub-VS probe labelling

NS(=O)(=O)c1ccc(Cl)c(NC(=O)CCl)c1
inactive: USP34 -0.381 | USP36 -0.132 | USP38 0.0479 | USP39 0.175 | USP4 -0.198
